The campaign covered roughly 150,000 compounds. About 6,500 (4.3%) were called active. Roughly 12% stayed inconclusive and do not appear here. This is one part of a sample in which actives are shown more often than they occur. Calls follow the shape of the dose curve; as a rule, active = well fitted inhibition curve with a large enough effect (not every such curve was filed as active); inconclusive = small, poorly fitted or top-dose-only effect, or another doubt; inactive = no such curve, though single readings can be large or run the other way.
% is scaled to controls: 0 for no effect and ±100 for the full control effect; potency is read from the fitted curve at half-maximal effect.

15-hydroxyprostaglandin dehydrogenase [NAD(+)] (Homo sapiens), sequence (P15428 whole entry, looked up): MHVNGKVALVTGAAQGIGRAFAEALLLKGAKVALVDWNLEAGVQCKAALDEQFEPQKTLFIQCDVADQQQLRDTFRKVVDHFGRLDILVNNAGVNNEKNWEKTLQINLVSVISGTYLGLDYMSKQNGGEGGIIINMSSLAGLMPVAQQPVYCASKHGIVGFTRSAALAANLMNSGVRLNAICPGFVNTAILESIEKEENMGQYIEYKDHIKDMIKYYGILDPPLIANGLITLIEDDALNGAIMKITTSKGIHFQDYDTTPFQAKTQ

For this assay, the target named is 15-hydroxyprostaglandin dehydrogenase [NAD(+)] (Homo sapiens) (UniProt P15428). The experiment in a line: qHTS Assay for Inhibitors of HPGD (15-Hydroxyprostaglandin Dehydrogenase). The note with it: purified HPGD, NADH fluorescence kinetic, PGE2 substrate; activity change, negative = inhibition: stronger effect = lower value. The text has this:
Human 15-Hydroxyprostaglandin dehydrogenase (HPGD) catalyzes the inactivation of prostaglandin E2, and plays a major role in cancer biology by antagonizing the oncogenic potential of cyclooxygenase type 2 (COX2). Assays are available, based on absorbance/fluorescence increase of NADH with the substrate 15-OH prostaglandin E2. References 1. Myung SJ, Rerko RM, Yan M, Platzer P, Guda K, Dotson A, Lawrence E, Dannenberg AJ, Lovgren AK, Luo G, Pretlow TP, Newman RA, Willis J, Dawson D, Markowitz SD. 15-Hydroxyprostaglandin dehydrogenase is an in vivo suppressor of colon tumorigenesis. […] 2. Yan M, Rerko RM, Platzer P, Dawson D, Willis J, Tong M, Lawrence E, Lutterbaugh J, Lu S, Willson JK, Luo G, Hensold J, Tai HH, Wilson K, Markowitz SD. 15-Hydroxyprostaglandin dehydrogenase, a COX-2 oncogene antagonist, is a TGF-beta-induced suppressor of human gastrointestinal cancers. Proc Natl Acad Sci U S A. 2004 Dec 14;101(50):17468-73. 3. Yang L, Amann JM, Kikuchi T, Porta R, Guix M, Gonzalez A, Park KH, Billheimer D, Arteaga CL, Tai HH, Dubois R, Carbone DP, Johnson DH. Inhibition of Epidermal Growth Factor Receptor Signaling Elevates 15-Hydroxyprostaglandin Dehydrogenase in Non-Small-Cell Lung Cancer. Cancer Res. 2007 Jun 15;67(12):5587-5593. Inhibition of HPGD activity was screened by utilizing prostaglandin as an electron donor and NAD+ as an electron acceptor/cofactor. An increase in the fluorescence intensity due to conversion of NAD+ to NADH was used to measure the enzyme activity. NIH Chemical Genomics Center [NCGC] Structural Genomics Consortium [SGC]
Buffer: 50 mM Tris-HCl, 0.01% Tween 20, pH 8. Enzyme Buffer: 50 mM Tris-HCl, 0.5 mM NAD+ and 0.01% Tween 20, pH 8. Reagents/Controls: Buffer in columns 3 and 4 as negative control (no enzyme). Substrate/cofactor solution: 1 mM NAD+ and 30 uM prostaglandin (Sigma, prostaglandin E2, # P5640) final concentrations dispensed throughout the plate. Enzyme: 20 nM HPGD final concentration in columns 1, 2, 5-48. Column 1 and 2 is neutral (100% activity). A titration of control inhibitor GW5074 (G6416 Sigma-Aldrich, St. Louis, MO) top concentration 10 mM in DMSO, then 1:2 dilution for a total of 16 concentrations in duplicate) was pin-transferred into column 2. Assay Steps: Three uL of enzyme were dispensed to 1536-well Greiner black solid bottom plates. Compounds and control inhibitor (23 nL) were transferred via Kalypsys PinTool. The plates were incubated for 15 min at room temperature, and then 1 uL of substrate/cofactor solution was added to start the reaction. The plates were immediately transferred to and read 5 times every 30 seconds on ViewLux High-throughput CCD imager (Perkin-Elmer) using 360 nm excitation and 450 nm emission fluorescence protocol. The fluorescence intensity difference between the last and the first time points was used to compute reaction progress.
For orientation: In qHTS, concentration-response curves come from the screen itself.
Consider `O=C(c1cccs1)N1CCN(C(=O)N2CCOCC2)CC1`, for which the activity change, negative = inhibition is 2.42% (inactive).

With `O=C(Nc1ccn(Cc2ccccc2)n1)c1n[nH]c([N+](=O)[O-])c1Cl`, the Potency was 28.2 µM (active). With `Cn1nnc(NC(=O)CSc2ncn[nH]2)n1`, the activity change, negative = inhibition was -3.42% (inactive). Same read-out and setting: next, `O=C(C/C(=N\NC(=O)c1ccccc1Br)C(F)(F)F)c1cccs1`: -18.1% (inactive); `COCC(C)NC(=O)c1ccc(Cl)c(Cl)c1` (configuration not stated): -23% (inactive); `C=C/C1=C/Cc2ccccc2[C@H](C[N+](=O)[O-])C(C(=O)OC)(C(=O)OC)C1`: -16.5% (inactive). Still for that read-out and setting: then `CC(CNc1ccc([N+](=O)[O-])c2cccnc12)Nc1c([N+](=O)[O-])cc(C(F)(F)F)cc1[N+](=O)[O-]` (configuration not stated), with -20.4% (inactive); and `CCOC(=O)C1CCCN(C(=O)C2CCN(c3nnc(-n4cccc4)s3)CC2)C1` (configuration not stated), with -22.6% (inactive). For `CC(CCc1ccccc1)NC(=O)c1ccc(Br)o1` (configuration not stated), the Potency is 15.8 µM (active). As for `CCCc1cc(=O)[nH]c(SCc2ccc(C#N)cc2)n1`, the Potency was 15.8 µM (active). Consider `O=c1[nH]nc(CSCc2ccccc2Cl)[nH]1`, for which the activity change, negative = inhibition is -4.38% (inactive). Still for that read-out and setting: next, `CSc1ccccc1C(=O)Nc1cccc(C(C)=O)c1`: -4.99% (inactive); `Cc1ccc(/C(N)=N/OC(=O)COc2ccc(Cl)c(C)c2)cc1`: -14.6% (inactive); `CCCc1[nH]nc2c1C(C1CC=CCC1)C(C#N)=C(N)O2` (configuration not stated): -1.94% (inactive). Turning to `CC(C)(C)NC(=O)C(=O)NCc1ccncc1`, the activity change, negative = inhibition was -2.72% (inactive). Regarding `O=C(NC1CCCCC1)c1ccc(CNc2c(N3CCOCC3)c(=O)c2=O)cc1`, the Potency is 14.1 µM (active).

Consider `O=C(NCc1ccco1)c1sc2cccc(F)c2c1Cl`, for which the Potency is 3.98 µM (active).

Take `COc1ccc(OCc2cn3c(C)cc(C)nc3n2)cc1`: the activity change, negative = inhibition is -7.95% (inactive). Still for that read-out and setting: then `O=C(COc1ccc(/C=N/NC(=O)c2ccc(O)cc2)cc1)Nc1ccc([N+](=O)[O-])cc1`, with -5.7% (inactive); and `CN(Cc1ccccc1)C(=O)CCc1ccccc1`, with -14.5% (inactive); and `COc1cc(NS(=O)(=O)c2ccccc2)ccc1-n1nc(C)cc1C`, with -3.88% (inactive). As for `O=C(COC(=O)Cc1ccc(Br)cc1)Nc1c(F)c(F)c(F)c(F)c1F`, the activity change, negative = inhibition is -9.95% (inactive). `CN(Cc1ccccc1)c1nc2c(c(=O)[nH]c(=O)n2C)n1CCSc1nc2ccccc2[nH]1`: the activity change, negative = inhibition is -9.14% (inactive). Same read-out and setting: then `COc1ccc(/C=N/NC(=O)c2ccccc2)cc1OS(=O)(=O)c1ccccc1`, with -15.2% (inactive). As for `COc1ccc2c(c1)O[C@@H](c1ccc3c(c1)OCO3)[C@H](OC(=O)NCc1ccco1)C2=O`, the activity change, negative = inhibition was -11.6% (inactive). Same read-out and setting: then `S=C(NCc1ccc(Cl)cc1)NC1CCCCC1`, with -2.44% (inactive); and `O=[N+]([O-])c1ccc(N/N=C2/CCCCC2c2ccccn2)c([N+](=O)[O-])c1` (configuration not stated), with -4.22% (inactive); and `c1ccc(CSc2nnc(-c3ccco3)n2Cc2ccccc2)cc1`, with -25.4% (inactive).

On to `CN(C)S(=O)(=O)c1ccc(N2CCCC2=O)c([N+](=O)[O-])c1`, for which the activity change, negative = inhibition was -7.1% (inactive).

In the case of `CCOc1ccccc1NC(=O)C1CCC(CNc2c(N3CCOCC3)c(=O)c2=O)CC1` (configuration not stated), the activity change, negative = inhibition was -25.1% (inactive).

`CCSc1ccccc1C(=O)NCc1ccc(OC)cc1`: the Potency was 2.51 µM (active). For `CC(=O)c1cc(-c2ccccc2)n(CCC(=O)NC2CCCCCC2)c1C`, the activity change, negative = inhibition is -4.2% (inactive). Consider `COC(=O)/C=C\C(=O)Nc1cccc([N+](=O)[O-])c1`, for which the Potency is 3.16 µM (active). Consider `O=C(c1ccccc1)c1ccc(OC(=O)N2CCCC2)cc1`, for which the activity change, negative = inhibition was -20% (inactive).

As for `Cc1c(NS(=O)(=O)c2ccc(NC3CCCC3)c([N+](=O)[O-])c2)c(=O)n(-c2ccccc2)n1C`, the activity change, negative = inhibition is -7.49% (inactive). In the case of `COC(=O)c1cc(C(=O)N(Cc2ccccc2)c2ccccn2)cc([N+](=O)[O-])c1`, the activity change, negative = inhibition is -15.3% (inactive). In the case of `CCCCN(CC)C(=O)c1ccc2c(c1)OCO2`, the Potency is 12.6 µM (active).

As for `CC(CCO)Nc1nc2c([nH]1)c(=O)n(C)c(=O)n2C` (configuration not stated), the activity change, negative = inhibition is -11.6% (inactive).

`Cc1cc(C(=O)NNC(=S)Nc2ccccc2C)cs1`: the activity change, negative = inhibition is -17.5% (inactive). Same read-out and setting: then `COc1ccc(Cl)cc1-n1c(C)cc(C(=O)OCC(=O)N2CC(=O)Nc3ccccc32)c1C`, with -10% (inactive). On the same count and under the same terms, next, `CC(=O)Nc1cc(C(=O)O)ccc1S(=O)(=O)c1ccc(Cl)cc1`: -9.11% (inactive). As to `Cc1ccc(C2CC(=O)NC(SCC(=O)OCc3ccccc3)=C2C#N)o1` (configuration not stated), the activity change, negative = inhibition is -25.8% (inactive). Take `O=C(CCc1ccccc1)Nc1nn[nH]n1`: the activity change, negative = inhibition was -9.52% (inactive). Consider `Cc1noc(C)c1S(=O)(=O)N1CCCC(C(=O)Nc2nccs2)C1` (configuration not stated), for which the Potency was 35.5 µM (active).

In the case of `O=C(NCc1ccccn1)c1ccc2nc(-c3ccco3)c(-c3ccco3)nc2c1`, the Potency is 14.1 µM (active). Turning to `O=C(CSc1nc2ccccc2[nH]1)Nc1nc(-c2ccccc2)c(-c2ccccc2)o1`, the activity change, negative = inhibition was -28.7% (inactive). Consider `O=C(C1CC1)N1CCN=C1SCc1ccc(Cl)cc1`, for which the activity change, negative = inhibition is -17.7% (inactive).
